Holding throughout (set-up): scale not given: direction of the effect not stated beside the values
The target of assay [1] is Protein translocase subunit SecA (Escherichia coli (strain K12)) (UniProt P10408). The experiment in a line: Assay to Identify E. coli SecA ATPase Inhibitors. In kind it is functional. The following applies: 30 µM.
In assay [2] the target is T1, Ubiquitin-activating enzyme e1, putative (Leishmania donovani (strain BPK282A1)) (UniProt E9BSI1).
T1 sequence (whole entry): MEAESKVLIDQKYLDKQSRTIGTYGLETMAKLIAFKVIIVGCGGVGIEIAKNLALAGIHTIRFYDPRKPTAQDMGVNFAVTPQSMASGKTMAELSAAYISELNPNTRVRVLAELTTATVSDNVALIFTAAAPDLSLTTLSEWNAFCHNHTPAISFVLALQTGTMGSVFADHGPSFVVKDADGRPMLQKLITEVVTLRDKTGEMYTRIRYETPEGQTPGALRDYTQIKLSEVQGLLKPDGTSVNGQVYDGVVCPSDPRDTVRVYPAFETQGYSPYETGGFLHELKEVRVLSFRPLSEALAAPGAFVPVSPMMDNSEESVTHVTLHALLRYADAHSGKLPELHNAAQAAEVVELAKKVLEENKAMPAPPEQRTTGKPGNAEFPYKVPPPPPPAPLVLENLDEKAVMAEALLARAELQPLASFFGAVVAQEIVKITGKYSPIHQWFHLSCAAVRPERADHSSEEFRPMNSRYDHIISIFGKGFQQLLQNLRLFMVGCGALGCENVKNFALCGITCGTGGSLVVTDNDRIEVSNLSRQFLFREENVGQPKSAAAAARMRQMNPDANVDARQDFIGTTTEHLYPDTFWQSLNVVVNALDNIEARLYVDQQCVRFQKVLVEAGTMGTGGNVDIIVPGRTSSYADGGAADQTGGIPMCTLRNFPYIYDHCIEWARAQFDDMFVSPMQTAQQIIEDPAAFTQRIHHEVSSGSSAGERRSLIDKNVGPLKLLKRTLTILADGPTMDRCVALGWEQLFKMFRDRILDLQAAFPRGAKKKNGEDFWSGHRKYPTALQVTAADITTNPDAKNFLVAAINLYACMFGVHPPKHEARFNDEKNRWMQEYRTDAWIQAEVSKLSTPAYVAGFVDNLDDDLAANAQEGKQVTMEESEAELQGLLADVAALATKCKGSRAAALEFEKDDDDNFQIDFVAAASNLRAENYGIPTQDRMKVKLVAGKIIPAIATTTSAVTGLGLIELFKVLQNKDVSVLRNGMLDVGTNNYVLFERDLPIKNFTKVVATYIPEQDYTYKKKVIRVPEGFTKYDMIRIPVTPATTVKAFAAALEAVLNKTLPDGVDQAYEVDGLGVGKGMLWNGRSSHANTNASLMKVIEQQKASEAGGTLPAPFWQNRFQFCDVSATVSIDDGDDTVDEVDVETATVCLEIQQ
Briefly: Leishmania donovani Ubiquitin Activating Enzyme (LdE1). The format is functional. The following applies: 30 µM.

Assay [3] concerns the target AMP-activated protein kinase, AMPK (Homo sapiens) (UniProt P54646+O43741+P54619+Q9UGJ0+Q9Y478+Q13131+Q9UGI9). The experiment in a line: AMP-dependent Kinase enzyme assay. An in vitro enzyme assay that detects ADP turnover that is directly proportional to AMPK activity. This uses naive AMPK that is activated during the assay with MK-8722. The format is functional. The following applies: 30 µM.

For assay [4], the target named is Sialic acid-binding Ig-like lectin 9 (Homo sapiens) (UniProt Q9Y336). The experiment in a line: Hs-Siglec9 ALPHAscreen SOP 20170721. Particulars: 10 µM. In general terms: In Alpha technology, singlet oxygen from a donor bead excites a nearby acceptor bead.
Sialic acid-binding Ig-like lectin 9 (Homo sapiens), sequence (Q9Y336 whole entry): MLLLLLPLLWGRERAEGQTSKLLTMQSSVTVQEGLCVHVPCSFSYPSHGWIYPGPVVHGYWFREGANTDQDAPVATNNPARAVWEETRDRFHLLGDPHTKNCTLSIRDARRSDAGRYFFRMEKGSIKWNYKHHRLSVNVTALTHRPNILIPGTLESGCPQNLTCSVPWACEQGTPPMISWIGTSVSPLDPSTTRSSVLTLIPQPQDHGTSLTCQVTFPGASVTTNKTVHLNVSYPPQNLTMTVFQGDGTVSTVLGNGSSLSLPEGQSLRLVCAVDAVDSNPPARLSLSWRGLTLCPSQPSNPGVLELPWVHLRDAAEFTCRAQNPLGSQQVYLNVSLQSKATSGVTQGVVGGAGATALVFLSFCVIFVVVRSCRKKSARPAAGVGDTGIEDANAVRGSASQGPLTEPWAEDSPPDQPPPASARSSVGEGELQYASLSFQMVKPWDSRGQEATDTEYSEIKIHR
The next assay concerns Trypanosoma cruzi. Briefly: Trypanosoma cruzi phosphomannomutase and mannose-1-phosphate guanylyltransferase assay. Particulars: 10 µM. In kind it is functional.
Assay [5] deals with T2, Arginase-2, mitochondrial (Homo sapiens) (UniProt P78540).
T2 sequence (whole entry): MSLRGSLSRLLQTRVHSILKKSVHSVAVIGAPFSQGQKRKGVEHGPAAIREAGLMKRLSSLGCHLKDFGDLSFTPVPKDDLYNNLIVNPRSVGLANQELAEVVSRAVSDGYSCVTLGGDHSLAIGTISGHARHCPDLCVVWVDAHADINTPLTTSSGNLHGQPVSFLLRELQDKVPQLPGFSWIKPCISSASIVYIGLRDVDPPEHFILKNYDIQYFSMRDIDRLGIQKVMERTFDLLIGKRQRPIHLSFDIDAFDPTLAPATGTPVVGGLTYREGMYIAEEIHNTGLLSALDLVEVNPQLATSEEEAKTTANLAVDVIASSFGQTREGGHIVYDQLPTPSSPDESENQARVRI
The experiment in a line: in vitro enzyme assay to detect the production of urea directly proportional to the activity of Arginase II. Further: in the data most compounds retested in dose-response had high values. The format is functional. The following applies: 33.3 µM.

Assay [6] addresses T3, Proteasome subunit beta (Trypanosoma cruzi) (UniProt O96673).
T3 sequence (whole entry): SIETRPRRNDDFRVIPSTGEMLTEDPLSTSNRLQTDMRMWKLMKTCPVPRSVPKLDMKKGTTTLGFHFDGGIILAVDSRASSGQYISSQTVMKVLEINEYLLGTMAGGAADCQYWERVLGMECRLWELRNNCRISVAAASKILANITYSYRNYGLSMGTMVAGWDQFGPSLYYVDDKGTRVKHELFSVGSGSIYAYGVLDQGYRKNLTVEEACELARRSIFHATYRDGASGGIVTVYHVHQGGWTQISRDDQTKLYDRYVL
Briefly: Trypanosoma cruzi proteasome chymotrypsin-like activity (TcProtChymo) assay. Further: in the data most compounds retested in dose-response had high values. Particulars: 9.37 µM. The format is functional.

The next assay is filed under the species Homo sapiens. The experiment in a line: To identify inhibition of the IFN signalling (Jak-Stat) pathway via expression of an eGFP reporter gene under the control of an IFN-stimulated response element (ISRE) containing MxA promoter. The format is functional. The following applies: 30 µM. (In general: A reporter such as luciferase makes a cellular process visible.)

Assay [7] deals with T4, Tyrosyl-tRNA synthetase, putative (Trypanosoma cruzi (strain CL Brener)) (UniProt Q4DSP6).
T4 sequence (whole entry): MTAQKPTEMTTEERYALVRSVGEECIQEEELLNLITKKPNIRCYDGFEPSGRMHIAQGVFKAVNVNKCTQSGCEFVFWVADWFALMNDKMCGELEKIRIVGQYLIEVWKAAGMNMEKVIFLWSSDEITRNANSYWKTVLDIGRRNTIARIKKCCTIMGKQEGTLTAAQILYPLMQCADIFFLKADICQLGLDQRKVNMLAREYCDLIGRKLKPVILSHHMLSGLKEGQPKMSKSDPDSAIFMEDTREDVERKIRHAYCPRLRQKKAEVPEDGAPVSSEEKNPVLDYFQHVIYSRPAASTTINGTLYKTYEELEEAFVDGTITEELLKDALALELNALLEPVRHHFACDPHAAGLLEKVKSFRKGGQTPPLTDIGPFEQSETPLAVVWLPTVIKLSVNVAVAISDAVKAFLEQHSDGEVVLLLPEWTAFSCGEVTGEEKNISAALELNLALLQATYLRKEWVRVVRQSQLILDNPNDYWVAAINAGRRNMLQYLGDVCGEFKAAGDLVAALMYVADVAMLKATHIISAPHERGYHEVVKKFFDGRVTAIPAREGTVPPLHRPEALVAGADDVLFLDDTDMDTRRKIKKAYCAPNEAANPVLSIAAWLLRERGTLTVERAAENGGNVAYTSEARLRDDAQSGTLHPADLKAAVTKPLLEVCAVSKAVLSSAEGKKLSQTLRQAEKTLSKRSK
Briefly: Trypanosoma cruzi tyrosyl tRNA synthetase (TcYRS) _High Tyrosine SOP. Further: in the data most compounds retested in dose-response had high values. The following applies: 30 µM. In kind it is functional.

The target in assay [8] is T4, Tyrosyl-tRNA synthetase, putative (Trypanosoma cruzi (strain CL Brener)). Briefly: Trypanosoma cruzi tyrosyl tRNA synthetase (TcYRS) SOP. Particulars: 30 µM. In kind it is functional.
In assay [9] the target is Chromo domain-containing protein 1 (Saccharomyces cerevisiae (strain ATCC 204508 / S288c) (Baker's yeast)) (UniProt P32657). Briefly: ScCHD-1 Enzyme Inhibition Assay. Further: in the data most compounds retested in dose-response had high values. Particulars: 30 µM. The format is functional.
Chromo domain-containing protein 1 (Saccharomyces cerevisiae (strain ATCC 204508 / S288c) (Baker's yeast)), sequence (P32657 whole entry, the tested form may be a part): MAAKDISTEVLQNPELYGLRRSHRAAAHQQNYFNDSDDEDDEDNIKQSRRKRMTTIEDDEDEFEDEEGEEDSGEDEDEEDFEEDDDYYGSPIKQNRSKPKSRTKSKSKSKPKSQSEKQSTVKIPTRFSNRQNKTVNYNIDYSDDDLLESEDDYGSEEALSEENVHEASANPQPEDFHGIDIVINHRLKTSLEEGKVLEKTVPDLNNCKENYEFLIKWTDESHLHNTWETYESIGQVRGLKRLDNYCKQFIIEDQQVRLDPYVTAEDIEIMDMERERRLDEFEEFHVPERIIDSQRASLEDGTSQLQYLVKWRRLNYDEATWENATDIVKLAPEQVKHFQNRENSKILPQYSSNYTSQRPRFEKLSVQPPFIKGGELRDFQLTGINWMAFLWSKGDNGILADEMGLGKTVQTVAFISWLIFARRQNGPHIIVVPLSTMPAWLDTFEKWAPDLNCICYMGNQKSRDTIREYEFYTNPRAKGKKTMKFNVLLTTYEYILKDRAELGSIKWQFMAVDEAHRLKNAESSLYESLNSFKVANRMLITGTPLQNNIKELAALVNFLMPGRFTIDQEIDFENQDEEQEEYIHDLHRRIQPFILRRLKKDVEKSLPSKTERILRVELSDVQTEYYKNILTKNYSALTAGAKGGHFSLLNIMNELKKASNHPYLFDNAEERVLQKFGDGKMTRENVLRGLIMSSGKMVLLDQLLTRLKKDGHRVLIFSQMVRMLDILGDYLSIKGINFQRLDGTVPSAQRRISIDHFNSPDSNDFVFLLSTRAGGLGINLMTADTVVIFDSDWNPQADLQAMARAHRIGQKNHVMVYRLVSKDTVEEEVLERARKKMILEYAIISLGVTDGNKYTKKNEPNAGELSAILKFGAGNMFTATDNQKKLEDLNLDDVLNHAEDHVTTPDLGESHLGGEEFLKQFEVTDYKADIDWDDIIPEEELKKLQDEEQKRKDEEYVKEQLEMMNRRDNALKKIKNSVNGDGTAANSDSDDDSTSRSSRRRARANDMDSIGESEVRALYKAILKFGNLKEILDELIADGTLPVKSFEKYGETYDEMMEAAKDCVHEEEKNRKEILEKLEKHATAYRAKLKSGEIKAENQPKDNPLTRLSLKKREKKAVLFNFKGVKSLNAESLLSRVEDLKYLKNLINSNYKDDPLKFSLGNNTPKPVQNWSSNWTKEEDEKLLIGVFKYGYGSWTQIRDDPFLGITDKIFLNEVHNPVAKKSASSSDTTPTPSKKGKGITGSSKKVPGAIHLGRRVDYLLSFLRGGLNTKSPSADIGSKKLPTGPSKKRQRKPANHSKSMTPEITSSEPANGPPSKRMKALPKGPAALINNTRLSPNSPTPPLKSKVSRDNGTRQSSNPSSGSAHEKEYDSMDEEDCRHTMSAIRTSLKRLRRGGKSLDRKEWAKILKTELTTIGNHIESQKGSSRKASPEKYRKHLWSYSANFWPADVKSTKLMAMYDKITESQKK

For some of these results: Potency and affinity values are given separately.

Protein translocase subunit SecA (Escherichia coli (strain K12)), sequence (P10408 whole entry): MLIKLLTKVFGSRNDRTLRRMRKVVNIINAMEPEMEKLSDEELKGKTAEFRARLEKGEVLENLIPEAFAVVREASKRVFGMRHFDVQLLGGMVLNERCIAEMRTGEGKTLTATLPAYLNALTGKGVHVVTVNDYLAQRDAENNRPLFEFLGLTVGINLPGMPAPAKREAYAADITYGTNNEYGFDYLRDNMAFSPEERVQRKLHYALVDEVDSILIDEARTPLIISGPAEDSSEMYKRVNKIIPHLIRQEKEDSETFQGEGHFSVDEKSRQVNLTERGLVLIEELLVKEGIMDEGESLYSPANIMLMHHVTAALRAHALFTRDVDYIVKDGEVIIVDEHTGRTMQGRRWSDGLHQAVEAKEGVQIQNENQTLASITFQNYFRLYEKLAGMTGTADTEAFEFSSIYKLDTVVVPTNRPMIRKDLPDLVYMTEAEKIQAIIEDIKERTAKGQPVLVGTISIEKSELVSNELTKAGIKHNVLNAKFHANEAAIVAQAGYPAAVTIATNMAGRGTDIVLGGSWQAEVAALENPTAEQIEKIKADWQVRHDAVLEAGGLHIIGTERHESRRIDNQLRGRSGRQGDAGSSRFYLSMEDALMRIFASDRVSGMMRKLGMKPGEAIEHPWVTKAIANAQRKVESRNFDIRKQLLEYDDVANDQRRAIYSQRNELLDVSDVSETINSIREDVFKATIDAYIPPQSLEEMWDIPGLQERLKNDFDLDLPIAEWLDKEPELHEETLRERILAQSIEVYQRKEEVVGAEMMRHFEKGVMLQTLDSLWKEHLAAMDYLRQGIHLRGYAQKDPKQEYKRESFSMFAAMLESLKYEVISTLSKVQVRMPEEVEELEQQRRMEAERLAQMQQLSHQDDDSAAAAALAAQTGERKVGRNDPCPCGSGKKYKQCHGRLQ

As for `CN(C)S(=O)(=O)N1CCC(Oc2cnccn2)CC1`, the Percent Effect in assay [1] was -5.97%; in assay [2] it was 13%; in assay [3], -2.04%; in assay [4], 3.81%; with Trypanosoma cruzi, 1.28%; in [5], -1.94%. Moreover, the Percent Effect is 20.2% in [6]; 6.27% in the assay filed under Homo sapiens; 4.23% in assay [7]; 14.1% in [8]; -9.34% in assay [9].

On to `CC(C)(C)c1ncc2c(n1)CN(C(=O)c1ccncc1)C2`, for which the Percent Effect in assay [1] was -2.88%; in [2], 5.48%; in assay [3], -0.32%; in [4], 6.45%; in the assay on Trypanosoma cruzi, -3.57%; in [5] it was -3.19%. Further, the Percent Effect in assay [6] was 17.7%; in the assay filed under Homo sapiens it was -6.92%; in assay [7], 9.38%; in assay [8], 16.1%; in assay [9], -0.422%.

Turning to `Cc1nc(C)n(CC2CCCCN2CCS(C)(=O)=O)n1` (stereo not drawn), the Percent Effect in [1] is -4.31%; in assay [2] it was -2.7%; in assay [3], 0.489%; in [4], 0.818%; with Trypanosoma cruzi, -3.09%; in assay [5] it was -3.33%. The Percent Effect in assay [6] is 11.7%; in the assay listed under Homo sapiens, 8.2%; in [7], -2.65%; in assay [8], -4.88%; in assay [9], -3.45%.

For `CCNC(=O)N1CCCCC1CCNS(C)(=O)=O` (stereo not drawn), the Percent Effect is -1.55% in [1]; 5.41% in assay [2]; -3.93% in assay [3]; 3.76% in assay [4]; 8.3% in the assay with Trypanosoma cruzi; -3.33% in assay [5]. Further, the Percent Effect in [6] is 13.3%; in the assay listed under Homo sapiens, 6.93%; in [7], 7.94%; in [8], 9.76%; in [9], -1.52%.

Turning to `O=C(c1cscn1)N1CC[C@]2(C[C@@H](OCCN3CCCC3)CO2)C1`, the Percent Effect in assay [1] is -1.81%; in assay [2] it was 13.3%; in [3] it was 1.02%; in [4], -2.21%; in the assay on Trypanosoma cruzi it was -2.95%; in [5], -0.699%. The Percent Effect in [6] was 11.4%; in the assay listed under Homo sapiens, 7.58%; in [7] it was 5.32%; in assay [8], 14.1%; in assay [9], -0.0589%.

Take `Cn1cc(C(=O)N[C@@H]2CN(Cc3cccs3)[C@@H]3CCCO[C@@H]32)cn1`: the Percent Effect in [1] was -4.79%; in [2], 13.3%; in assay [3] it was -3.04%; in assay [4], -0.505%; in the assay with Trypanosoma cruzi, 0.579%; in assay [5], -49.6%. Besides, the Percent Effect in [6] was 9.74%; in the assay filed under Homo sapiens, -5.26%; in assay [7], 1.04%; in [8], 12.5%; in assay [9] it was -7.8%.

Take `CC(=O)Nc1ccc(S(=O)(=O)NC(=O)CCC2CCCO2)cc1` (stereo not drawn): the Percent Effect in assay [1] was -9.79%; in assay [2], 10.8%; in assay [3], -16.6%; in assay [4], 34.9%; in the assay on Trypanosoma cruzi, 8.21%; in [5], -16.8%. Moreover, the Percent Effect in [6] was 6.31%; in the assay listed under Homo sapiens, -1.72%; in assay [7] it was 1.48%; in [8], 13.6%; in [9] it was -16.9%.

`Cc1n[nH]cc1C(=O)N1CCCC(n2nnc3cc(F)ccc32)C1` (stereo not drawn): the Percent Effect was -5.29% in assay [1]; 5.33% in assay [2]; 7.57% in assay [3]; -0.922% in [4]; 6.5% with Trypanosoma cruzi; -3.5% in [5]. The Percent Effect in [6] is 11.7%; in the assay listed under Homo sapiens, 5.51%; in assay [7] it was 5.32%; in assay [8], 11.5%; in assay [9] it was -7.34%.

These data come from ChEMBL document CHEMBL3988442, “University of Dundee, Small-Polar-MMV Screening Library” (2021).
